Source: PubChem
Sampled rows, rich in hits. Any-hit rate of the full collection: about 6.6%.
TGFb SMAD3 inh = blocks TGF-b signaling | Potency, µM (titrated, usually from 46.1 µM), for the others: top-dose activity, negative = inhibition, most hits filed as inhibitors | HepG2 CAGA-GFP TGF-b/SMAD3 reporter, GFP fluorescence, 18 h; TGF-beta stimulated, 500 pg/mL final | 1.2% of 410,000 active; further: on the % scale 0 is the no-effect control and ±100 the full control effect; nearly all actives have a fitted effect of over 65% in size
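Smad-responsive CAGA-GFP expression was quantified in HEPG2 cells exposed to compounds and 500 pg/mL final TGF-beta for 18 h at 37 degrees C; unstimulated wells defined full inhibition.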
HepG2 tox = HepG2 cytotoxicity, counter-screen for TGF-b inhibitors. HepG2 CAGA-GFP viability, ATP luminescence, 18 h. Potency, µM (series often up to 46.1 µM), for inactives: at the top dose activity change, negative = cytotoxicity, hits mostly cytotoxic. 0.76% of 410,000 active. AID 588856
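CellTiter-Glo luminescence gave cytotoxicity after 18 hours at 37 degrees C. The cells were HepG2 CAGA-GFP in 1% FBS DMEM, stimulated with 500 pg/mL TGF-beta after compound addition. %Activity was normalised to no-cell wells (complete cell-killing) and DMSO (no toxicity), and curves were fitted and classified.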
KB-3-1 tox = kills parental KB-3-1 adenocarcinoma cells | AID 1347075 | KB-3-1 viability, CellTiter-Glo ATP luminescence, 72 h | 1.4% of 400,000 active | Potency, µM (titrated, usually from 46.1 µM), hits mostly cytotoxic; further: on the % scale 0 is the no-effect control and ±100 the full control effect; nearly all actives have a fitted effect of over 60% in size
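Parental KB-3-1 adenocarcinoma cells in phenol-red-free DMEM with 10% FBS were pin-treated with compounds at several concentrations, incubated 72 h at 37 °C, and viability read by CellTiter-Glo luminescence; concentration-effect curves were fitted after normalization.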
HT1080NT lethal = kills 2HG-producing HT-1080-NT fibrosarcoma cells | HT-1080-NT fibrosarcoma viability, CellTiter-Glo ATP luminescence, 48 h | Potency, µM (highest dose often 46.1 µM), without a hit: at the highest dose activity, negative = less viability, most hits filed as cytotoxic | 1.6% of 360,000 active;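 further: NT is the 2HG producing partner of a matched IDH1 knockdown line; 0% = DMSO-treated cells and -100% = media-only wells without cells; nearly all actives have a fitted effect of over 55% in size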
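A 48-hour cytotoxicity screen used HT-1080-NT cells plated 2 hours before compound delivery. ATP-based CellTiter-Glo luminescence measured viability, normalized to DMSO and no-cell controls.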
HT1080 IDH1KD tx = kills HT-1080 cells with IDH1 knockdown | HT-1080 IDH1 knockdown viability, ATP luminescence, 48 h | Potency, µM (highest dose often 46.1 µM), for the others: at the highest dose activity, negative = toxicity, usual class: cytotoxic | 2% of 360,000 active;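 further: 0% = DMSO wells and -100% = cell-free medium wells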
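Assay cells: HT-1080 with IDH1 knockdown, 750 per well, RPMI/5% FBS. Exposure: 48 h at 37 °C following 2 h pre-incubation. Read: CellTiter-Glo luminescence; fitted concentration-response, curve class assigned.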
KB-V1 cytotox = KB-V1 MDR subline cytotoxicity; KB-V1 MDR cells viability, CellTiter-Glo, 72 h; Potency, µM (top dose mostly 46.1 µM), hits mostly cytotoxic; 3.4% of 400,000 active; further: on the % scale 0 is the no-effect control and ±100 the full control effect; nearly all actives have a fitted effect of over 60% in size
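qHTS viability screen in drug-selected KB-V1 MDR cells: 72 h compound treatment at 37 degrees C, ATP luminescence end point.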
* hit, by the source's call; ! = not confirmed by another sample; [ ] = dose if it differs, or a comment. The call rests on the fitted dose curve; in most records, active means well fitted curve in the direction sought with a large enough effect; inconclusive means small, poorly fitted or top-dose-only effect, or another doubt; inactive means no such curve, though single readings can be large; an effect the other way counts as inactive or inconclusive. Potency means the concentration at half of the fitted maximal effect.

Cc1ccc2nc(-c3ccc4c(c3)OCCO4)cn2c1 was read as TGFb SMAD3 inh -17%, HepG2 tox -45%, KB-3-1 tox 3.7µM*, HT1080NT lethal 3.7µM*, HT1080 IDH1KD tx 2.3µM* and KB-V1 cytotox inconclusive.
`Cc1ccc(S(=O)(=O)c2cc3ccccc3oc2=Nc2ccc3c(c2)OCCO3)cc1` gave TGFb SMAD3 inh -15%, HepG2 tox -4%, KB-3-1 tox inactive, HT1080NT lethal -3%, HT1080 IDH1KD tx 7% and KB-V1 cytotox 10µM*.
Screening CC(C)Cc1ccc(-c2cc3nc(NCCCn4ccnc4)ccn3n2)cc1 returned TGFb SMAD3 inh inconclusive, HepG2 tox -52%, KB-3-1 tox inactive, HT1080NT lethal 16µM*, HT1080 IDH1KD tx inconclusive and KB-V1 cytotox inactive.
`COc1ccc(NS(=O)(=O)c2cc(C(=O)N3CCN(C(C)=O)CC3)ccc2Cl)cc1` gave TGFb SMAD3 inh -1%, HepG2 tox 12%, KB-3-1 tox inactive, HT1080NT lethal 0%, HT1080 IDH1KD tx 4% and KB-V1 cytotox inactive.
COc1cc(C(=O)Nc2ccc(C)cc2)c2ccccc2n1 was read as TGFb SMAD3 inh -30%, HepG2 tox -3%, KB-3-1 tox 0.82µM*, HT1080NT lethal inconclusive, HT1080 IDH1KD tx 0.52µM* and KB-V1 cytotox inconclusive.
CCOC(=O)C1=CC[C@@H](c2ccccc2)N(S(=O)(=O)c2ccc(C)cc2)[C@H]1c1ccc(C#N)cc1 was read as TGFb SMAD3 inh inconclusive, HepG2 tox -5%, KB-3-1 tox inactive, HT1080NT lethal -1%, HT1080 IDH1KD tx 3% and KB-V1 cytotox inactive.
Screening Cc1cc(O)c2c(c1O)C(=O)[C@]13C(=C2O)C(=O)[C@@H]2[C@@H](O)[C@H]1[C@@H]1[C@H](O)[C@H]3C(=O)C3=C(O)c4c(O)cc(C)c(O)c4C(=O)[C@]312 returned TGFb SMAD3 inh inconclusive, HepG2 tox -26%, KB-3-1 tox 1.2µM*, HT1080NT lethal 0.73µM*, HT1080 IDH1KD tx 0.92µM* and KB-V1 cytotox inactive.
Screening COc1ccccc1-c1cc(C(F)(F)F)nc(S(=O)(=O)CCCC(=O)NC(C)C)n1 returned TGFb SMAD3 inh inconclusive, HepG2 tox -22%, KB-3-1 tox inconclusive, HT1080NT lethal 5.8µM*, HT1080 IDH1KD tx 5.8µM* and KB-V1 cytotox inconclusive.
Screening O[C@@H](c1cc(C(F)(F)F)nc2c(C(F)(F)F)cccc12)[C@H]1CCCCN1 returned TGFb SMAD3 inh 10µM*, HepG2 tox -114%, KB-3-1 tox 18µM*!, HT1080NT lethal 9.2µM*, HT1080 IDH1KD tx 21µM* and KB-V1 cytotox inconclusive.
Cc1ccc(CNC(=O)CCN2C(=O)C(C)Oc3ccc(C)cc32)cc1 (configuration not stated) was read as TGFb SMAD3 inh -5%, HepG2 tox -8%, KB-3-1 tox inactive and KB-V1 cytotox inactive.
`COc1cccc(NC(=S)NNC(=O)c2ccccc2OC(F)F)c1` gave TGFb SMAD3 inh -5%, HepG2 tox -18%, KB-3-1 tox inactive, HT1080NT lethal -3%[9.24 µM], HT1080 IDH1KD tx -25% and KB-V1 cytotox inactive.
Screening Cc1cc(F)ccc1NC(=O)Cn1c(=O)ccc2cc(S(=O)(=O)N3CCC(C)CC3)ccc21 returned TGFb SMAD3 inh -3%, HepG2 tox -7%, KB-3-1 tox inactive and KB-V1 cytotox inactive.
For O=[N+]([O-])c1cc(S(=O)(=O)Nc2ccccc2)ccc1Nc1ccccc1 the results were TGFb SMAD3 inh inconclusive, HepG2 tox 1%, KB-3-1 tox inconclusive, HT1080NT lethal 7.3µM*, HT1080 IDH1KD tx -28% and KB-V1 cytotox inconclusive.
Screening Cc1ccc(CNCc2cc3c(C(C)(C)C)nn(-c4ccccc4)c3[nH]c2=O)cc1 returned TGFb SMAD3 inh -28%, HepG2 tox -37%, KB-3-1 tox inactive, HT1080NT lethal inconclusive, HT1080 IDH1KD tx inconclusive and KB-V1 cytotox 23µM*.
COc1ccc2cnn(CCOc3cc(C)ccc3C(C)C)c(=O)c2c1OC was read as TGFb SMAD3 inh inconclusive, HepG2 tox -10%, KB-3-1 tox inactive, HT1080NT lethal -5%, HT1080 IDH1KD tx -17% and KB-V1 cytotox 6.5µM*.
CCN(CC)CCNC(=O)c1[nH]c2ccccc2c1Sc1ccc(Cl)cc1 was read as TGFb SMAD3 inh inconclusive, HepG2 tox 14µM*, KB-3-1 tox inactive and KB-V1 cytotox inactive.
Screening O=C1S/C(=C/c2ccc(N3CCOCC3)o2)C(=O)N1Cc1ccc(F)cc1 returned TGFb SMAD3 inh 53%, HepG2 tox -20%, KB-3-1 tox inactive, HT1080NT lethal 14%, HT1080 IDH1KD tx 9% and KB-V1 cytotox inactive.
O=S(Cc1ccccc1)CC(O)(c1ccc(Cl)cc1)c1ccc(Cl)cc1 (configuration not stated) was read as TGFb SMAD3 inh inconclusive, HepG2 tox -39%, KB-3-1 tox inconclusive, HT1080NT lethal inconclusive, HT1080 IDH1KD tx inconclusive and KB-V1 cytotox 21µM*.
Screening OC(CNC1CCCC1)COc1ccc(-c2ccccc2)cc1 (configuration not stated) returned TGFb SMAD3 inh -16%, HepG2 tox -7%, KB-3-1 tox 21µM*, HT1080NT lethal inconclusive, HT1080 IDH1KD tx inconclusive and KB-V1 cytotox inconclusive.
CCOc1ccc(NC(=O)NCCCn2c(C)nc3cc(C)c(C)cc32)cc1 was read as TGFb SMAD3 inh -20%, HepG2 tox -24%, KB-3-1 tox inactive, HT1080NT lethal 1%, HT1080 IDH1KD tx -1% and KB-V1 cytotox 23µM*.
Screening O=C(N/N=C/c1cccnc1)c1cc(-c2ccccc2)nc2ccccc12 returned TGFb SMAD3 inh 0%, HepG2 tox -52%, KB-3-1 tox inactive, HT1080NT lethal inconclusive, HT1080 IDH1KD tx -23% and KB-V1 cytotox inactive.
O=c1[nH]c2ccc(Cl)cc2c(-c2ccccc2)c1N1CCOCC1 was read as TGFb SMAD3 inh -1%, HepG2 tox -39%, KB-3-1 tox inactive, HT1080NT lethal -2%, HT1080 IDH1KD tx 0% and KB-V1 cytotox inactive.
For O=C(COc1ccccc1)NNc1nc2c(F)cc(F)cc2s1 the results were TGFb SMAD3 inh 29%, HepG2 tox -4%, KB-3-1 tox inactive, HT1080NT lethal 11%, HT1080 IDH1KD tx 0% and KB-V1 cytotox inactive.
